Here are results for 34 molecules from PubChem BioAssay (NCI).

This is part of a sample that, as a whole, favours compounds with a hit. Of some 83,000 tested, about 20% had one in any assay.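 Treatment: one concentration, 48 hours, 96-well format. Scoring: percent growth, with anything below 10 considered active.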 A number with no mark means an inactive call. Activity calls are given as the source filed them.

Assay in all cases: NCI-60 one-dose screen, 48 h (100 = growth as untreated, 0 = no growth, -100 = all killed)
Holding throughout (conditions): 10 µM unless noted

Assay [1] relates to SR leukemia.
Assay [2] deals with OVCAR-8 ovarian.
For assay [3], the system named is OVCAR-5 ovarian.
Assay [4] has as its system SK-OV-3 ovarian.
Assay [5] deals with IGROV1 ovarian.
Assay [6] has as its system OVCAR-3 ovarian.
Assay [7] deals with HS 578T breast.
Assay [8] concerns NCI/ADR-RES ovarian.
Assay [9] deals with RPMI-8226 leukemia.
For assay [10], the system named is OVCAR-4 ovarian.

In the case of `CC(=O)OCC1OC(n2cnc3c(=S)nc(N)[nH]c32)C(OC(C)=O)C1OC(C)=O` (stereo not drawn), the growth was 12.9% in [1]; 76.6% in [2]; 70% in assay [3]; 50.1% in [4]; 96.6% in assay [5]; 83.4% in assay [6]. In addition, the values for the growth in assay [7] and in [8] were 77.3% and 78.4%, respectively.
Turning to `CCOC(=O)c1cc(C)[nH]c(=O)c1C#N`, the growth in assay [9] was 80.4%; in [2], 108%; in [3] it was 105%; in assay [10], 107%; in [4] it was 95.4%; in assay [5] it was 118%. Besides, the values for the growth in assay [6], in [7] and in assay [8] were 105%, 107% and 109%, respectively.
Take `Cn1c(=O)c2nc3c(=O)n(C)c(=O)n(C)c3nc2n(C)c1=O`: the growth is 82.5% in assay [1]; 108% in assay [2]; 91.1% in [3]; 108% in assay [10]; 97% in assay [4]; 106% in [5]. The growth in [6] is 107%; in assay [7], -27.8% (active); in assay [8], 97%.
As to `CCN(C(=O)Nc1ccccc1Cl)c1ccccc1`, the growth was 81.4% in [1]; 101% in assay [2]; 97.1% in assay [3]; 113% in assay [4]; 103% in assay [5]; 116% in [6]. Further, the growth in [7] is 102%; in [8], 107%.
Consider `COC(=O)C1=C(C)C(=O)CC1`, for which the growth was 110% in assay [9]; 109% in assay [2]; 99.6% in [3]; 119% in [10]; 112% in assay [4]; 112% in assay [5]. Moreover, the values for the growth in assay [6], in assay [7] and in [8] were 114%, 104% and 135%, respectively.
Turning to `Nc1nnc2cc(F)ccc2n1`, the growth in [9] was 102%; in [2], 110%; in assay [3], 97.9%; in [10], 115%; in assay [4] it was 91.6%; in assay [5] it was 102%. Moreover, the growth in assay [6] is 96.2%; in assay [7], 97.2%.
For the molecule `CCCCCCCCCCCCCC/C=C\C(CC(=O)O)C(=O)O` (stereo not drawn), the growth is 113% in assay [9]; 103% in assay [2]; 105% in assay [3]; 112% in assay [10]; 105% in assay [4]; 117% in [5]. Besides, the growth was 114% in assay [6], 127% in [7] and 107% in [8].
As for `CC(=O)NC(CCc1ccc(Cl)c(Cl)c1)c1cccc(O)c(=O)c1` (stereo not drawn), the growth was 6.21% (active) in assay [1]; 13.9% in assay [2]; 47% in assay [3]; 24.5% in assay [10]; 12.7% in assay [4]; 20.1% in assay [6]. In addition, the growth in [7] was 54.1%.
For `Nc1nc2nnc(-c3ccccc3)c(-c3ccccc3)n2n1`, the growth was 50.7% in [9]; 101% in [2]; 86.3% in assay [3]; 101% in assay [10]; 102% in assay [4]; 127% in assay [5]. In addition, the growth in assay [6] is 185%; in assay [7], 88.9%; in assay [8] it was 97.2%.
As for `Nc1ncnc2c1ncn2C1OC(CO)C2OC21` (stereo not drawn), the growth was 112% in assay [1]; 98.7% in assay [2]; 109% in assay [10]; 105% in assay [4]; 106% in assay [6]; 98.9% in assay [7]. Besides, the growth in [8] was 110%.
`Cc1cc2c3ccc(C)[n+](C)c3ccc2n1C`: the growth is 15.4% in [1]; 30.3% in assay [2]; 68.2% in [3]; 62.6% in assay [10]; 35.9% in assay [4]; 47% in assay [6]. Moreover, the growth in assay [7] is 38.6%; in assay [8], 88.3%.
On to `CC(=O)N(C(C)=O)c1ccc(C)cc1`, for which the growth was 115% in assay [9]; 101% in assay [2]; 94.2% in [3]; 101% in [10]; 109% in assay [4]; 109% in [5]. The results for the growth in [6], in assay [7] and in assay [8] were 112%, 110% and 96.6%, respectively.
Regarding `OC1Cc2ccccc2C1`, the growth is 94.6% in [1]; 103% in assay [2]; 95.4% in assay [3]; 110% in [10]; 111% in assay [4]; 104% in assay [6]. The growth in assay [7] is 96%.
Consider `CCCCN(C(=O)CC)c1ccccc1`, for which the growth in assay [9] is 85.1%; in [2], 101%; in assay [3], 105%; in assay [10], 105%; in assay [4], 114%; in assay [5], 102%. For the same molecule, the growth in assay [6] was 111%; in assay [7], 99.4%; in [8], 110%.
In the case of `COc1cc(CC#N)c([N+](=O)[O-])cc1OC`, the growth is 91.2% in [1]; 98.2% in assay [2]; 111% in [3]; 128% in assay [10]; 111% in assay [4]; 95.6% in assay [5]. Besides, the values for the growth in assay [6], in assay [7] and in assay [8] were 109%, 117% and 105%, respectively.
Take `Nc1c(Br)cc(O)c2c1C(=O)c1ccccc1C2=O`: the growth in assay [9] is 84%; in [2] it was 55.6%; in [3], 112%; in assay [10], 87.4%; in [4] it was 109%; in [6] it was 96.2%. Also, the growth in assay [7] was 88.8%; in assay [8], 89.6%.
In the case of `CCOC(=O)C1(N)CCCCC1`, the growth was 110% in [9]; 107% in assay [2]; 94.6% in assay [3]; 121% in assay [10]; 100% in [4]; 85.4% in assay [5]. Further, the growth in [6] was 112%; in [7], 88.6%; in assay [8], 98.7%.
As for `O=c1cc(Cl)nc2ccccn12`, the growth is 114% in [9]; 110% in assay [2]; 101% in [3]; 120% in assay [10]; 110% in assay [4]; 96.5% in [5]. Further, the growth is 100% in assay [6], 104% in assay [7] and 104% in assay [8].
For the molecule `CCOC(=O)c1ccc(NC(=O)Nc2nccs2)cc1`, the growth in assay [9] was 6.43% (active); in assay [2], 8.24% (active); in assay [3], 25.9%; in assay [10], 16.7%; in assay [4] it was 10.8%; in assay [5], -16.2% (active). Further, the growth is -48.8% (active) in assay [6], 48.4% in [7] and -6.67% (active) in assay [8].
In the case of `O=C(O)Cc1ccccn1`, the growth in assay [9] is 102%; in assay [2] it was 102%; in [3], 101%; in assay [10], 117%; in assay [4], 104%; in [5], 105%. The growth is 114% in assay [6], 109% in assay [7] and 111% in assay [8].
As for `S=c1nc2[nH]c3ccccc3c2n[nH]1`, the growth in [9] was 74.2%; in [2] it was 97.4%; in assay [3] it was 93.6%; in assay [10], 102%; in assay [4], 89.3%; in assay [5] it was 103%. Also, the growth in assay [6] is 88.6%; in assay [7], 80.2%; in [8], 102%.
`NC(=S)N/N=C/c1ccc(OC(=O)COc2ccccc2)cn1`: the growth is 55.2% in assay [9]; 29.6% in assay [2]; 120% in assay [3]; 69.1% in assay [10]; 90.4% in [4]; 54.6% in [5]. For the same molecule, the growth was 60.2% in assay [6], 116% in [7] and 26.8% in [8].
As for `O=S(Cc1ccccc1)/C(=C/NC(=S)Nc1cc(Cl)ccc1Cl)c1ccccc1` (stereo not drawn), the growth is 102% in assay [9]; 113% in [2]; 100% in assay [3]; 105% in assay [10]; 101% in assay [4]; 95.8% in assay [5]. Further, the figures for the growth in assay [7] and in [8] were 102% and 105%, respectively.
In the case of `CC(=O)N=c1ccc2nc3c(cc(N)c4ccccc43)oc-2c1`, the growth in assay [9] was -19.9% (active); in [2] it was -22.1% (active); in assay [3], -73.5% (active); in assay [10], -89.8% (active); in assay [4], 80.1%; in [5], -81.7% (active). The results for the growth in assay [6], in assay [7] and in assay [8] were -82.8% (active), -27.7% (active) and -6.88% (active), respectively.
Take `CCCCc1ccc2nc(NC(=O)OC)[nH]c2c1`: the growth was -26.4% (active) in [9]; 11.6% in assay [2]; 23% in assay [3]; 59.4% in assay [10]; 15.2% in assay [4]; 15.8% in assay [5]. Also, the growth in assay [6] is -57.8% (active); in assay [7] it was 8.57% (active); in assay [8], -1.32% (active).
On to `CCOP(=O)(NC(c1ccccc1)c1ccccc1)OCC`, for which the growth in [9] is 104%; in assay [2] it was 98.1%; in [3] it was 108%; in assay [10] it was 106%; in [4] it was 107%; in assay [5], 92.2%. Further, the growth is 112% in assay [6], 107% in assay [7] and 104% in assay [8].
`C[C@H](CCC[C@H](C)OS(=O)(=O)c1ccccc1)OS(=O)(=O)c1ccccc1`: the growth is 121% in assay [9]; 101% in assay [2]; 115% in assay [3]; 103% in assay [10]; 101% in assay [4]; 73% in assay [5]. Besides, the growth was 109% in [6], 105% in assay [7] and 116% in [8].
For the molecule `C=CCOc1ccc(Cl)cc1Cl`, the growth is 113% in [9]; 119% in [2]; 93.1% in assay [3]; 106% in [10]; 118% in assay [4]; 116% in assay [5]. In addition, the growth in [6] was 111%; in [7] it was 113%; in assay [8], 109%.
As to `CN=S(=O)(OCCCCCOS(=O)(=NC)c1ccc(C)cc1)c1ccc(C)cc1` (stereo not drawn), the growth is 75.2% in assay [9]; 95% in assay [2]; 106% in [3]; 82.8% in assay [10]; 100% in assay [4]; 13.6% in assay [5]. The growth was 104% in assay [6], 90.1% in assay [7] and 89.7% in [8].
For the molecule `NC(=S)N/N=C/c1ccc(OC(=O)COc2ccc(Cl)cc2)cn1`, the growth in assay [9] is 59.1%; in [2] it was 23.9%; in assay [3], 120%; in assay [10], 59.2%; in assay [4], 82.1%; in [5], 46.5%. For the same molecule, the growth in assay [6] is 56.4%; in assay [7] it was 114%; in assay [8] it was 27.9%.
Regarding `CCCCCCCCCCC(=O)CCCCCCCCCC`, the growth is 98.8% in assay [9]; 109% in [2]; 103% in assay [3]; 103% in assay [10]; 92.1% in assay [4]; 118% in assay [6]. Besides, the growth was 114% in assay [7] and 100% in assay [8].
Regarding `O=C(NC(=S)N1CC=CCC1)c1ccccc1`, the growth in assay [9] was 104%; in assay [2], 100%; in assay [3] it was 97.4%; in [10], 116%; in assay [4], 107%; in assay [5], 122%. For the same molecule, the growth in assay [6] is 115%; in assay [7], 92.7%; in [8], 108%.
Regarding `CC(c1ccccc1)N1C(=O)CSC1=S` (stereo not drawn), the growth in assay [9] was 16.9%; in assay [2], 34.2%; in assay [3], 91.2%; in assay [10], 29.7%; in assay [4] it was 104%; in [5], -31.6% (active). For the same molecule, the figures for the growth in assay [6], in assay [7] and in assay [8] were -13.1% (active), 81.3% and -62.5% (active), respectively.
For the molecule `O=S(=O)(O)c1cccc2cccnc12`, the growth is 107% in assay [9]; 112% in [2]; 106% in assay [3]; 118% in [10]; 114% in assay [4]; 101% in assay [5]. Further, the growth in assay [6] is 95.3%; in [7], 95.2%; in [8], 106%.
